KCNQ2 block = KCNQ2 (rat) channel inhibition. 310,000 compounds, 1.1% hits. O88943. CHO-K1 KCNQ2, FluxOR thallium flux, 20 min; active compounds read low. B-score at 10 µM. AID 2156;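 active = fluorescence ratio B-score at most minus 3 library SDs, with starting brightness B-score within 2 library SDs, cut at about -5.5 in these data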
KCNQ2 pot = enhances the rat KCNQ2 potassium channel | O88943 | CHO-K1 KCNQ2, FluxOR thallium flux fluorescence; active compounds read high | B-score at 10 µM | 310,000 compounds, 0.54% hits | AID 2239;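 active = fluorescence ratio B-score at least 3 SD of library B-scores, with initial fluorescence B-score within 3 of them, cut at about 5.3 in these data; same plate scores as AID 2156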;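 note: B-score of peak minus minimum over baseline fluorescence ratio after K+ and Tl+ stimulus; positive B-score means potentiation of KCNQ2 with more thallium influx and brighter signal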
KCNQ2 inh conf = rat KCNQ2 channel inhibition, confirmatory screen; shares compounds with KCNQ2 block; KCNQ2-expressing cells, thallium flux; active compounds read low; activity change, negative = inhibition, % at 10 µM; 1,000 compounds, 57% hits; AID 493025;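 note: 0% = vehicle wells and values are ratio percent relative to vehicle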
KCNQ1 spec = KCNQ2 inhibitor that also affects human KCNQ1 channel; KCNQ1-expressing cells, FluxOR thallium flux fluorescence; active compounds read low; shares compounds with KCNQ2 block; 1,000 compounds, 15% hits; activity change, negative = inhibition, % at 10 µM;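 active = activity change at least 3 SD of negative controls below their mean in both duplicate wells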;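 note: CHO cells stably transfected with KCNQ1 and depolarized by potassium stimulus; peak minus minimum fluorescence over baseline after thallium addition; 0% = vehicle negative control and -100% = blank without thallium stimulus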
Target sequence (P51787 whole entry, looked up): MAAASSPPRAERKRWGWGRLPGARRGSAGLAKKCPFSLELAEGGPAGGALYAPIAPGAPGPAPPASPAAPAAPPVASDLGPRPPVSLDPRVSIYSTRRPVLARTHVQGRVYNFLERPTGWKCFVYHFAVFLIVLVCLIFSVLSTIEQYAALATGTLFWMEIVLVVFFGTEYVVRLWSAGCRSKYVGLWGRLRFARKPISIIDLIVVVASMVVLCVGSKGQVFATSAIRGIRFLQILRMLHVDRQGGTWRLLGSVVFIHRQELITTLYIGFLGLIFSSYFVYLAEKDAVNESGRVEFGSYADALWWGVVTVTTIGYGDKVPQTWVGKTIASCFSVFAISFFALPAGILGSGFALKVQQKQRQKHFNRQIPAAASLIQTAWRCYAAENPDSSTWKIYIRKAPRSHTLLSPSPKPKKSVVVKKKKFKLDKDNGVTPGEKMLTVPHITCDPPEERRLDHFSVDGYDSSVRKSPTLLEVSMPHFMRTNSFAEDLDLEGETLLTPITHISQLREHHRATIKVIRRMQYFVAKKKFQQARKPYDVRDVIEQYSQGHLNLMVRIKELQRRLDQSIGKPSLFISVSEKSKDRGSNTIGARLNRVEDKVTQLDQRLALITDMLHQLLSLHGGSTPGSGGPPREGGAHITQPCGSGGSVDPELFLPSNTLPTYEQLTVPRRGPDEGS
CHO parental ctr = KCNQ2 inhibitor counter-screen hit in parental CHO cells. shares compounds with KCNQ2 block. thallium flux counter-screen; active compounds read low. activity change, % at 10 µM. 1,000 compounds, 14% hits. AID 493029;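 note: 0% = vehicle negative controls with stimulus buffer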
KCNQ2 patch conf = rat KCNQ2 inhibition confirmed by electrophysiology | shares compounds with KCNQ2 block | calls only at 10 µM | KCNQ2-expressing cells, automated patch clamp current | 550 compounds, 49% hits | AID 588531
* hit, by the source's call; i = inactive; · = no result shown; + = active, no number. A selection: hits, their analogues and other compounds. The true share with any hit is near 1.6%. Unless noted, the rule behind the calls is not given here.

SMILES	KCNQ2 block	KCNQ2 pot	KCNQ2 inh conf	KCNQ1 spec	CHO parental ctr	others
Cc1cc(Cl)ccc1OC(C)C(=O)NCCCCc1ccccc1 (centres undefined)	-7.3*	-7.3	-32%*	i	i	KCNQ2 patch conf=+
CC1CCN(C(=O)Cn2nnc(-c3ccc(N)cc3)n2)CC1	i	1.3	·	·	·
O=C(Cc1ccc([N+](=O)[O-])cc1)N/N=C/c1ccc([N+](=O)[O-])o1	i	·	·	·	·
CCOC(=O)c1c(C)[nH]c(C)c1S(=O)(=O)NC(C)Cc1ccco1 (centres undefined)	i	·	·	·	·
CCOC(=O)c1cnc2c(F)ccc(F)c2c1Sc1ccccc1	-7.6*	-7.6	i	i	i
CCN(CC)CC(=O)Nc1sc(C)c(C)c1C(=O)c1ccc(C)cc1	-6.6*	-6.6	i	i	i
O=C(NC(=S)Nc1ccccc1N1CCOCC1)c1sc2ccccc2c1Cl	i	0.64	·	·	·
NC(=O)C1CCN(CC(=O)NC2CCCc3ccccc32)CC1 (centres undefined)	i	1.5	·	·	·
O=C(NC12CC3CC(CC(C3)C1)C2)N(Cc1ccccc1)Cc1ccncc1	-11*	-11	-34%*	i	i	KCNQ2 patch conf=+
COc1ccc(C(=O)NCC(c2ccco2)N2CCc3ccccc3C2)cc1 (centres undefined)	i	·	·	·	·
O=c1c2[nH]c3ccccc3c2ncn1CCC1=CCCCC1	i	·	·	·	·
C[C@H](CO)NC(=O)[C@H](C)[C@H]1C[C@]1(C)[C@H](NC(=O)OCc1ccccc1)c1ccccc1	i	0.67	·	·	·
CCN1C(C(=O)c2ccccc2)=C(Nc2ccccc2C)c2ccccc2S1(=O)=O	-6.9*	-6.9	-34%*	-27%*	i	KCNQ2 patch conf=i
COc1ccc(-c2cc(C(=O)Nc3ccccc3O)c3ccccc3n2)cc1OC	-6.9*	-6.9	i	i	i
CC(=O)c1cccc(N(CC(=O)NC2CCCCC2)C(=O)Cn2nnc(-c3ccccc3)n2)c1	i	·	·	·	·
Clc1ccc(COc2ccccc2CNCc2cccnc2)cc1	i	0.38	·	·	·
COc1ccc(C(=O)Nc2c(O)ccc3ccccc23)cc1OC	i	0.97	·	·	·
O=S(=O)(Cc1ccc(Cl)cc1)NCc1ccc2c(c1)OCO2	i	·	·	·	·
COC(=O)c1c(NC(=O)Cc2cccs2)sc2c1CCCC2	-8.4*	-8.4	-30%*	i	i	KCNQ2 patch conf=i
COc1ccc(Cl)cc1NC(=O)C(C)N(C)Cc1ccc(C(F)(F)F)cc1 (centres undefined)	-6.8*	-6.8	-45%*	-52%*	-39%*	KCNQ2 patch conf=i
Cc1ccc(C)c(COC(=O)CCN=C2NS(=O)(=O)c3ccccc32)c1	i	·	·	·	·
O=C(COc1ccc(F)cc1)N(c1ccccn1)C1CCCCC1	-6.8*	-6.8	-28%*	i	i	KCNQ2 patch conf=+
COc1ccccc1C(=O)Nc1ccccc1C(=O)NC1CCCCC1	i	0.1	·	·	·
COc1cc(NC(=O)c2cc3cccc(OC)c3o2)cc(C(=O)Nc2cccc(C(F)(F)F)c2)c1	-7.6*	-7.6	i	i	i
CC(OC(=O)CCN=C1NS(=O)(=O)c2ccccc21)C(=O)Nc1ccccc1F (centres undefined)	i	0.3	·	·	·
SMILES	KCNQ2 block	KCNQ2 pot	KCNQ2 inh conf	KCNQ1 spec	CHO parental ctr	others
FC(F)(F)c1nnc(-c2ccccc2)nc1Oc1ccc(Cl)cc1Cl	-7.7*	-7.7	·	·	·
Cc1ccc(O)c(C(=O)c2cnc3c(c2)COc2ccc(C)cc2-3)c1	-6.8*	-6.8	i	i	i
COc1ccc(NC(=O)NCCCN2CCC(Cc3ccccc3)CC2)cc1	i	·	·	·	·
O=c1nc(Nc2ccccc2)sc2ccc([N+](=O)[O-])cc12	i	0.93	·	·	·
Cc1noc(C)c1COc1ccc(C(=O)OCC(=O)Nc2ccc(C(=O)N(C)C)cc2)cc1	i	·	·	·	·
COc1ccc(OC)c(S(=O)(=O)NC2CC(=O)N(c3ccc(C)c(C)c3)C2)c1 (centres undefined)	i	·	·	·	·
CC(NC(=O)c1ccccc1)C(=O)NC1=NCCS1 (centres undefined)	i	0.56	·	·	·
CCOC(=O)c1cc(-c2ccccc2)nc2ccc(C)cc12	i	·	·	·	·
CCCCc1ccc(NC(=O)CN2C(=O)C3CCCCC3C2=O)cc1 (centres undefined)	i	·	·	·	·
